4 compounds from PubChem BioAssay (EPA / NIEHS) can be followed below.

Usually AC50 stands for the concentration giving half of the maximal activity seen.

The source made the active and inactive calls. The calls were made as follows: active = hit-call score of the fitted dose curve at least 0.9, where 1 is the maximum; inactive = score below 0.9.

Read-out in test [1]: Transforming growth factor beta 1 (TGFb1), TGFB1 (gene 7040)
Nature of the test: BSK_KF3CT_TGFb1: BioMAP Diversity Plus: KF3CT Assay for Transforming growth factor beta 1 (TGFb1) Biomarker Activity (AID 2283072). Conditions: primary human keratinocytes with fibroblasts; actives raise or lower the signal. The method, boiled down: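 Read-out: ELISA for TGF-b1 in keratinocyte/foreskin fibroblast human skin co-culture, 24 h after dosing; bidirectional curve fit vs DMSO baseline; gain or loss of signal scored.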

Read-out in test [2]: C-C motif chemokine 2 (Homo sapiens) (UniProt P13500)
Nature of the test: BSK_KF3CT_MCP1: BioMAP Diversity Plus: KF3CT Assay for Monocyte Chemoattractant Protein 1 (MCP1/CCL2) Biomarker Activity (AID 2283073). Conditions: primary human keratinocytes with fibroblasts; actives raise or lower the signal. The method, boiled down:
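Human keratinocyte plus foreskin fibroblast primary co-culture exposed to chemical for 24 h. MCP-1 levels measured by ELISA. Bidirectional curve fitting relative to DMSO negative control as baseline.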

Read-out in test [3]: Matrix Metallopeptidase 9 (MMP9), MMP9 (gene 4318)
Nature of the test: BSK_KF3CT_MMP9: BioMAP Diversity Plus: KF3CT Assay for Matrix Metallopeptidase 9 (MMP9) Biomarker Activity (AID 2283074).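 As to AC50: MMP9 protein level quantified by ELISA in the co-culture.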 To be noted: primary human keratinocytes with fibroblasts; actives raise or lower the signal. In outline: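 ELISA read-out of MMP-9 at 24 h post-dosing in a co-culture of human skin keratinocytes and foreskin fibroblasts. Gain or loss of signal was fitted in both directions against DMSO.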

Read-out in test [4]: urokinase plasminogen activator (uPA), PLAU (gene 5328)
Nature of the test: BSK_KF3CT_uPA: BioMAP Diversity Plus: KF3CT Assay for urokinase plasminogen activator (uPA) Biomarker Activity (AID 2283075). To be noted: primary human keratinocytes with fibroblasts; actives raise or lower the signal. The method, boiled down: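 Skin co-culture (keratinocytes + foreskin fibroblasts), human primary; 24 h post-dose; uPA by ELISA; gain/loss fit vs DMSO baseline.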

Read-out in test [5]: CD40, CD40 (gene 958)
Nature of the test: BSK_LPS_CD40: BioMAP Diversity Plus: LPS Assay for CD40 Biomarker Activity (AID 2283076). To be noted: primary human HUVEC with PBMC; actives raise or lower the signal. In outline:
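Primary human umbilical vein endothelial cells co-cultured with peripheral blood mononuclear cells, LPS-stimulated, were dosed with chemical and read 24 h later. CD40 levels were measured by ELISA and fitted bidirectionally against DMSO as negative control and baseline.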

Read-out in test [6]: E-selectin (Homo sapiens) (UniProt P16581)
Nature of the test: BSK_LPS_Eselectin: BioMAP Diversity Plus: LPS Assay for Eselectin Biomarker Activity (AID 2283077). Conditions: primary human HUVEC with PBMC; actives raise or lower the signal. The method, boiled down:
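Human umbilical vein endothelial cells co-cultured with peripheral blood mononuclear cells under LPS stimulation; E-selectin measured by ELISA 24 h after chemical dosing. Activity fitted bidirectionally against DMSO as negative control and baseline.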

Read-out in test [7]: Interleukin-8 (IL8), CXCL8 (gene 3576)
Nature of the test: BSK_LPS_IL8: BioMAP Diversity Plus: LPS Assay for Interleukin-8 (IL8) Biomarker Activity (AID 2283078). To be noted: primary human HUVEC with PBMC; actives raise or lower the signal. In outline:
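Human umbilical vein endothelial cells co-cultured with PBMC were stimulated with LPS; IL-8 levels were measured by ELISA 24 h after chemical dosing. Activity was fitted bidirectionally against DMSO as negative control and baseline.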

The nature of test [8]: BSK_LPS_SRB: Viability Assessment in the BioMAP Diversity Plus: LPS Assay (AID 2283079).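 Also: total protein by sulforhodamine B absorbance as a cytotoxicity measure; measured one day after compound addition.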 To be noted: primary human HUVEC with PBMC. In outline:
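Human umbilical vein endothelial cells co-cultured with PBMC (LPS system) were dosed for 24 h. Total protein was stained with 0.1% sulforhodamine B after 10% TCA fixation, read at 560 nm, and fitted bidirectionally against DMSO baseline.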

Read-out in test [9]: Interleukin-1 alpha (IL1a), IL1A (gene 3552)
Nature of the test: BSK_LPS_IL1a: BioMAP Diversity Plus: LPS Assay for Interleukin-1 alpha (IL1a) Biomarker Activity (AID 2283080). To be noted: primary human HUVEC with PBMC; actives raise or lower the signal. In outline: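 Human umbilical vein endothelial cells co-cultured with peripheral blood mononuclear cells were LPS-stimulated and exposed to test chemicals for 24 h. IL-1 alpha was quantified by ELISA, with bidirectional curve fitting against DMSO as the negative control and baseline.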

Read-out in test [10]: Monocyte Chemoattractant Protein-1 (MCP1), CCL2 (gene 6347)
Nature of the test: BSK_LPS_MCP1: BioMAP Diversity Plus: LPS Assay for Monocyte Chemoattractant Protein-1 (MCP1) Biomarker Activity (AID 2283081).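 As to AC50: secreted MCP-1 protein quantified by ELISA in culture supernatant.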 Conditions: primary human HUVEC with PBMC; actives raise or lower the signal. The method, boiled down: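 HUVEC plus PBMC co-culture (human primary cells, LPS system) exposed to test chemical for 24 h; MCP-1 measured by ELISA. Bidirectional curve fitting against DMSO baseline; parallel SRB total-protein staining flags overt cytotoxicity.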

Test [11] in a line: BSK_LPS_PGE2: BioMAP Diversity Plus: LPS Assay for Prostaglandin E2 (PGE2) Biomarker Activity (AID 2283082).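 As to AC50: secreted prostaglandin E2 measured by ELISA in LPS-stimulated co-culture.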 To be noted: primary human HUVEC with PBMC; actives raise or lower the signal. The method, boiled down: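 ELISA read-out of PGE2 from human umbilical vein endothelial cells co-cultured with peripheral blood mononuclear cells under LPS, 24 h post-dose. Gain or loss of signal scored relative to DMSO baseline.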

Read-out in test [12]: Macrophage colony-stimulating factor (MCSF), CSF1 (gene 1435)
Nature of the test: BSK_LPS_MCSF: BioMAP Diversity Plus: LPS Assay for Macrophage colony-stimulating factor (MCSF) Biomarker Activity (AID 2283083). Conditions: primary human HUVEC with PBMC; actives raise or lower the signal. The method, boiled down:
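Human umbilical vein endothelial cells co-cultured with peripheral blood mononuclear cells were exposed to compound for 24 h. M-CSF levels were measured by ELISA, and bidirectional curve fitting used DMSO as the negative control and baseline.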

Read-out in test [13]: Tissue Factor, F3 (gene 2152)
Nature of the test: BSK_LPS_TissueFactor: BioMAP Diversity Plus: LPS Assay for Tissue Factor Biomarker Activity (AID 2283084). Conditions: primary human HUVEC with PBMC; actives raise or lower the signal. In outline: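 Human umbilical vein endothelial cells co-cultured with peripheral blood mononuclear cells were dosed and stimulated with LPS. Cell-surface CD142 was quantified by ELISA at 24 h. Activity was fitted bidirectionally against DMSO baseline.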

Read-out in test [14]: Tumor necrosis factor (Homo sapiens) (UniProt P01375)
Nature of the test: BSK_LPS_TNFa: BioMAP Diversity Plus: LPS Assay for Tumour Necrosis Factor alpha (TNFa) Biomarker Activity (AID 2283085).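 As to AC50: TNFa protein level quantified by ELISA in the co-culture.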 To be noted: primary human HUVEC with PBMC; actives raise or lower the signal. In outline:
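HUVEC/PBMC co-culture, LPS-stimulated; 24 h post-dose; TNFa by ELISA; gain or loss of signal fitted bidirectionally vs DMSO baseline.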

Read-out in test [15]: Vascular cell adhesion molecule 1 (VCAM1), VCAM1 (gene 7412)
Nature of the test: BSK_LPS_VCAM1: BioMAP Diversity Plus: LPS Assay for Vascular cell adhesion molecule 1 (VCAM1) Biomarker Activity (AID 2283086). To be noted: primary human HUVEC with PBMC; actives raise or lower the signal. The method, boiled down:
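ELISA read-out of VCAM-1 at 24 h post-dosing in an LPS-driven HUVEC/PBMC primary human co-culture; gain or loss of signal fitted bidirectionally against DMSO baseline. Cytotoxicity tracked in parallel cultures by SRB total-protein staining.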

Read-out in a further test: CD38, CD38 (gene 952)
Nature of the test: BSK_SAg_CD38: BioMAP Diversity Plus: SAg Assay for CD38 Biomarker Activity (AID 2283087). Conditions: primary human HUVEC with PBMC; actives raise or lower the signal. In outline:
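Measures CD38 on a human endothelial/PBMC co-culture driven by SEB and TSST-1, 24 h after compound exposure, using ELISA with fluorescence detection; DMSO defines baseline for bidirectional curve fitting.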

Read-out in test [16]: CD40, CD40 (gene 958)
Nature of the test: BSK_SAg_CD40: BioMAP Diversity Plus: SAg Assay for CD40 Biomarker Activity (AID 2283088). Conditions: primary human HUVEC with PBMC; actives raise or lower the signal. In outline:
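Human umbilical vein endothelial cells co-cultured with PBMC; CD40 levels measured by ELISA with fluorescence read-out 24 h after chemical dosing. Gain or loss of signal fitted bidirectionally against DMSO baseline.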

Read-out in another test: CD69, CD69 (gene 969)
Nature of the test: BSK_SAg_CD69: BioMAP Diversity Plus: SAg Assay for CD69 Biomarker Activity (AID 2283089).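 As to AC50: cell surface CD69 protein quantified by ELISA with fluorescence detection.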 To be noted: primary human HUVEC with PBMC; actives raise or lower the signal. In outline:
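Values derive from bidirectional fitting relative to DMSO vehicle. Cells: umbilical vein endothelium plus peripheral blood mononuclear cells, treated 24 h before fluorescent ELISA for CD69.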

Read-out in test [17]: Monocyte Chemoattractant Protein-1 (MCP1), CCL2 (gene 6347)
Nature of the test: BSK_SAg_MCP1: BioMAP Diversity Plus: SAg Assay for Monocyte Chemoattractant Protein-1 (MCP1) Biomarker Activity (AID 2283090). To be noted: primary human HUVEC with PBMC; actives raise or lower the signal. In outline:
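Values derive from bidirectional fitting of ELISA-measured MCP1 against DMSO controls. Readings were taken 24 h after dosing human vascular endothelial cells co-cultured with peripheral blood mononuclear cells under superantigen stimulation.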

Chain of Tumor necrosis factor (Homo sapiens) (P01375 whole entry, looked up): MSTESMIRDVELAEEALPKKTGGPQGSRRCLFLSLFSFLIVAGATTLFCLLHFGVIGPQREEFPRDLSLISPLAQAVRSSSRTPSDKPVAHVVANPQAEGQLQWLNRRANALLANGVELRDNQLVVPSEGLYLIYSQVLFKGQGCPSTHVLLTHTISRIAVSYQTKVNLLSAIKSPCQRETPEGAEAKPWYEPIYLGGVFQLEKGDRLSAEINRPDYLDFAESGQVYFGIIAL
Chain of E-selectin (Homo sapiens) (P16581 whole entry, looked up): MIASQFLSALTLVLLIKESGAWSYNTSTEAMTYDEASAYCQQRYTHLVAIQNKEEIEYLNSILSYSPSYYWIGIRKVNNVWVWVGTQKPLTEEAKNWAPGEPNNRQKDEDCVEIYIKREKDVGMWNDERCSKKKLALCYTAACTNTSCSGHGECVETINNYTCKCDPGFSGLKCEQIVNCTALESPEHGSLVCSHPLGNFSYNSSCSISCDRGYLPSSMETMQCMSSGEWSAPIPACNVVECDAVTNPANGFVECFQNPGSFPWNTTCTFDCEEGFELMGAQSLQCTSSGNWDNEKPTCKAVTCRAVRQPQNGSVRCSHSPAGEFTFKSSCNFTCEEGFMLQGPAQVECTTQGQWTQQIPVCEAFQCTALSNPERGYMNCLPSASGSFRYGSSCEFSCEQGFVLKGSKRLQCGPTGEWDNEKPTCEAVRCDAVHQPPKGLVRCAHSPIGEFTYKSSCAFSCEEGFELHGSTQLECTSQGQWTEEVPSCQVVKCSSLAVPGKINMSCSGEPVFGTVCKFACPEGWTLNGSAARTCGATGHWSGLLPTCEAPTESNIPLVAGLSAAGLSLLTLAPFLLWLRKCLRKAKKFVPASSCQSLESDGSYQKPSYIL

With `CC(C)(C)C(O)/C(=C\c1ccc(Cl)cc1Cl)n1cncn1` (stereo unspecified), the result in test [1], in test [13] and in test [14] was inactive. In addition, the concentration at half-maximal activity (AC50) in [2] is 34.3 µM (active); in [3], 28.5 µM (active); in test [4], 32.2 µM (active); with CD40, CD40 (gene 958) [5], 18.4 µM (active); in [6], 21.9 µM (active); in test [7], 32.4 µM (active). The AC50 in test [8] was 31 µM (active); in [9] it was 33.2 µM (active); in [10] it was 30.5 µM (active); in [11], 0.994 µM (active); in test [12] it was 20.6 µM (active); in [15], 27.6 µM (active). For the same compound, the half-maximal activity concentration (AC50) is 27.5 µM (active) with CD38, CD38 (gene 952); 25.6 µM (active) with CD40, CD40 (gene 958) [16]; 15.8 µM (active) with CD69, CD69 (gene 969); 31.8 µM (active) in test [17].

Turning to `CCC(C)(C)C(=O)OC1=C(c2ccc(Cl)cc2Cl)C(=O)OC12CCCCC2`, the AC50 in test [1] was 31 µM (active); in test [2], 31.4 µM (active); in [3], 20 µM (active); in test [4], 30.9 µM (active); with CD40, CD40 (gene 958) [5], 10.5 µM (active); in test [6], 25.3 µM (active). The AC50 in test [7] was 32.6 µM (active); in [8], 28.6 µM (active); in [9], 36.5 µM (active); in [10], 31.2 µM (active); in test [12], 17.5 µM (active); in test [13], 14.1 µM (active). Moreover, the AC50 in test [14] is 32.5 µM (active); in test [15], 24.4 µM (active); with CD38, CD38 (gene 952), 10.3 µM (active); with CD40, CD40 (gene 958) [16] it was 10.6 µM (active); in the test with CD69, CD69 (gene 969), 14.9 µM (active); in test [17], 16.7 µM (active). In addition, the outcome in [11] was inactive.

Regarding `O=C(O)COc1ccc(Cl)cc1Cl`, the outcome in test [1] is “inactive”; in test [2], “inactive”; in test [3] it was “inactive”; in test [4], “inactive”; with CD40, CD40 (gene 958) [5] it was “inactive”; in [6], “inactive”. In addition, the result in [7], in test [8], in test [9], in [10], in test [11] and in test [12] was inactive. Also, the outcome in [13] is “inactive”; in test [14] it was “inactive”; in test [15] it was “inactive”; in the test with CD38, CD38 (gene 952), “inactive”; in the test with CD40, CD40 (gene 958) [16], “inactive”; in the test with CD69, CD69 (gene 969), “inactive”. Besides, the result in test [17] was inactive.

Take `CC1(C)C(C=C(Cl)Cl)C1C(=O)OC(C#N)c1ccc(F)c(Oc2ccccc2)c1` (stereo unspecified): the outcome in [1] is “inactive”; in [2], “inactive”; in test [3], “inactive”; in test [4], “inactive”; in the test with CD40, CD40 (gene 958) [5], “inactive”; in [6] it was “inactive”. Further, the outcome in test [9], in [10], in test [12], in test [13], in [14] and in [15] was inactive. The outcome with CD38, CD38 (gene 952) was “inactive”; in the test with CD40, CD40 (gene 958) [16], “inactive”; in the test with CD69, CD69 (gene 969), “inactive”. The AC50 in test [7] is 20 µM (active); in test [8], 6.63 µM (active); in test [11], 5.22 µM (active); in test [17], 7.41 µM (active).
